# Bioassay records from PubChem.
# DAT uptake mod: changed hDAT dopamine uptake under cocaine IC80, either direction, primary screen, cocaine antagonist project, cell-based, LLC-PK1 hDAT, [14C]-dopamine uptake, MLSMR; Sodium-dependent dopamine transporter (Homo sapiens), Q01959; LLC-PK1 hDAT cells, [14C]-dopamine uptake with cocaine IC80; actives deviate in either direction; B-score at 10 µM; actives 1.3% (n = 110,000); AID 449768, 2010;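 active = Z score or B-score, a plate-position-corrected score, falls beyond the plate's 99.7% confidence bounds, in either direction; inactive = both scores lie inside the 99.7% bounds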;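 also: scored against the spread of the other compound wells on the same plate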
# Target sequence (Q01959 whole entry, looked up): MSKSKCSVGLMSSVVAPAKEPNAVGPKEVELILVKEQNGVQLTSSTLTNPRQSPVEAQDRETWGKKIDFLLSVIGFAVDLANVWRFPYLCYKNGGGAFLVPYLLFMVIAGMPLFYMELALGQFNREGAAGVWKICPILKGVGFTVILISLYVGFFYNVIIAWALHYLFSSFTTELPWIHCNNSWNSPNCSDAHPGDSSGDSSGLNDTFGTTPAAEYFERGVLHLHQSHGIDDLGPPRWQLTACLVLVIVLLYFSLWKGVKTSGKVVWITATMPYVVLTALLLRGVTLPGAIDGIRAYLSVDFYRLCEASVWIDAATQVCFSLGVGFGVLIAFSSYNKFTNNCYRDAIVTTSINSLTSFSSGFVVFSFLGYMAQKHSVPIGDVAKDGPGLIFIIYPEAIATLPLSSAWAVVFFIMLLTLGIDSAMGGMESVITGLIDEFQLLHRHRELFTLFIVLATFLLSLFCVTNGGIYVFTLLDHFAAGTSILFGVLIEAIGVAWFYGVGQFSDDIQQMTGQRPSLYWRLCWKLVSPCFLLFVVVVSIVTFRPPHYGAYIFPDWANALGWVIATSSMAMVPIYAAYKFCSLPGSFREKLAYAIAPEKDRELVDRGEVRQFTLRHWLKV
# PostGolgi ctrl: growth inhibition of yeast control strain, primary screen, counter-screen for post-Golgi transport modulator project. AID 738, 2007. inhibition, % at 10 µM. efflux-deficient yeast background strain, growth absorbance A615, 16 h. actives 5% (n = 98,000)
# Cav3 T inh: Cav3.2 calcium influx blockers – cell-based, Fluo-4 calcium fluorescence, FDSS, MLSMR library, primary screen; Voltage-dependent T-type calcium channel subunit alpha-1H (Homo sapiens), O95180; Cav3.2-expressing cells; stronger effect = lower value; B-score at 10 µM; actives 4% (n = 100,000);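 active = single-dose well whose peak fluorescence ratio is a statistical outlier from its plate by either plate-standardised score or position-corrected B-score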
# PostGolgi yeast: phenotypic screen on post-Golgi transport, primary screen | post-Golgi transport phenotypic cell assay | inhibition, % at 10 µM | actives 0.9% (n = 98,000) | AID 739, 2007;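 also: yeast cells grown in 1536-well plates; yeast grown about 18 h at 30C before absorbance read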
# PLAP activator: PLAP enzyme activators, biochemical, luminescence, HTS | actives 1.2% (n = 96,000) | AID 696, 2007 | activation fold at 20 µM | purified PLAP enzyme, luminescent substrate read-out; stronger effect = higher value | Alkaline phosphatase, placental type (Homo sapiens), P05187; in the data active = activation fold above about 2
# Numbers without * were called inactive; / = not tested or not shown. A selection: hits, their analogues and other compounds. The true share with any hit is near 9.6%. Rule as the data show it, unless noted: active = inhibition above about 30%; inactive = the rest.
SMILES,DAT uptake mod,PostGolgi ctrl,Cav3 T inh,PostGolgi yeast,PLAP activator
CCOc1ccc(-c2nc(CSc3nnc(C)s3)cs2)cc1OC,1.8,12,0.34,-12,2.1*
CCOC(=O)CC1C(=O)NC2CCCCC2N1C(=O)Nc1ccc(Cl)cc1 (stereo not given),-0.31,13,-0.19,-9,0.9
N#Cc1c(C(F)(F)F)cc(-c2cccc(Cl)c2)[nH]c1=O,-0.94,21,-2.7*,1,1.2
O=C(CCCOc1ccc(Cl)cc1Cl)N1CCN(c2ccccn2)CC1,1.7,52*,-4.1,-8,1.5
COc1ccc(S(=O)(=O)NC2CCCCC2)c(C)c1C,0.54,13,-1.2,-7,0.6
O=S(=O)(c1cccc(-c2nc3ccccc3s2)c1)N1CCOCC1,-0.18,30*,-0.015,2,0.8
CN1CCN(c2ccc(Cl)cc2NC(=O)c2cccc(S(=O)(=O)N(C)C)c2)CC1,0.26,7,2.6,-1,1.8
N=c1c2c(-c3ccccc3)c(-c3ccccc3)n(Cc3ccco3)c2ncn1Cc1ccccc1,2.4,34*,-12*,75*,1.5
O=c1cc(Nc2ccc3c(c2)OCCO3)[nH]c(=O)n1-c1ccc(Br)cc1,-0.86,/,-0.12,/,/
CCCC(C(=O)Nc1nccs1)c1ccccc1 (stereo not given),-0.087,11,-2.8,8,1
CCOC(=O)c1c(C)[nH]c(C(=O)CN2C(=O)NC(CC)(c3ccccc3)C2=O)c1C (stereo not given),1.1,-3,-5.7*,-8,1.6
COc1cc2nc(CN(C)CC(=O)Nc3ccc(N4CCOCC4)cc3)[nH]c(=O)c2cc1OC,/,/,/,/,2.3*
CSc1nsc(SCC(=O)Nc2ccc(Br)cn2)n1,-0.82,38*,-4.1,0,1.1
CCc1nnc(NC(=O)CSc2nnc(CNc3cccc(C)c3)n2-c2ccccc2)s1,0.017,-4,-1.3,4,1.5
COc1ccc(C2CC(C(F)(F)F)n3nc(C(=O)NCc4cn(C)nc4C)c(Cl)c3N2)cc1 (stereo not given),1.2,-3,0.73,-1,1.6
CC12CCC(C(=O)NCc3ccccc3)(OC1=O)C2(C)C (stereo not given),-1.3,6,0.77,-2,1.2
COc1ccc(NC(=O)CSc2nnc(-c3ccccc3)n2Cc2ccco2)cc1OC,0.47,6,0.35,-3,1.2
CCN1CCN(C(=S)c2ccc(Br)cc2)CC1,-0.023,10,0.38,-4,0.9
Cc1ccc(CNC(=O)CS(=O)CC(=O)O)cc1 (stereo not given),0.26,-2,0.33,-2,1
Cc1ccc2nc(-c3cccnc3SCC(=O)N3c4ccccc4CC3C)[nH]c2c1 (stereo not given),0.076,13,-4.4*,-2,1.4
CCOC(=O)Cc1csc(NC(=O)c2ccc(Br)s2)n1,2.7*,5,-1.6,-9,1.3
Fc1ccccc1COc1ccc(Br)cc1CNCc1ccncc1,1.8,97*,0.83,99*,1.7
O=c1[nH]c(=O)n(Cc2ccco2)c2c1C(C(F)(F)F)(C(F)(F)F)N=C(CCc1ccccc1)N2,0.62,1,-3.2,-1,1.1
COc1ccc(NC(=O)CSc2nnc(C3CCCCC3)n2-c2ccccc2)cc1,0.18,15,-6.1*,-3,1.5
COC(=O)c1sc2cc(C(F)(F)F)cnc2c1-c1ccccc1,-0.13,45*,0.43,8,1.2
SMILES,DAT uptake mod,PostGolgi ctrl,Cav3 T inh,PostGolgi yeast,PLAP activator
CCn1cc(Cl)c(C(=O)N2N=C3/C(=C/c4cccs4)CCCC3C2c2cccs2)n1 (stereo not given),1.9,/,-5.6*,/,/
CC(C)(C)S(=O)(=O)c1ccc(S(=O)(=O)C(C)(C)C)s1,-0.17,/,0.35,/,/
NC(=O)c1ccc(NC(=O)c2ccc(CN3CCOCC3)cc2)cc1,-0.11,10,1.5,-3,0.9
CCn1c(O)c(/C=N/N=C/c2ccccc2)c2ccc(C3=NNC(=O)CC3)cc21,2.4,48*,0.31,3,1.2
Cc1cnn(Cc2ccccc2)c1N,-1,-1,0.57,1,0.8
Clc1ccc(Cn2ncc3c(N4CCOCC4)ncnc32)cc1,0.35,6,/,-1,1
COc1ccccc1N1CSC2=C(C#N)C(c3ccc(SC)cc3)CC(=O)N2C1 (stereo not given),-0.54,-2,0.96,-23,1.3
Cc1ccc2cc(CN(Cc3ccco3)C(=O)NCc3ccccc3)c(=O)[nH]c2c1C,0.38,7,-4.3*,12,1
CN(C)c1nc2c(c(=O)n(C)c(=O)n2C)n1Cc1ccccc1,0.38,1,0.4,-1,1
COc1ccc(S(=O)(=O)NCCSCc2ccco2)cc1C,0.17,/,-2.8,/,/
O=C(NCc1ccco1)c1ccc(S(=O)(=O)N2CCOCC2)cc1,-0.96,9,0.43,4,1.1
COc1cc2nc(CN(C)Cc3nc4ccccc4c(=O)[nH]3)[nH]c(=O)c2cc1OC,-0.025,4,-0.046,1,/
O=C(O)CSc1ccc2ccccc2n1,0.15,7,2.1,5,1
COC(=O)C1=C(C)OC(N)=C(C#N)C1c1cc(OC)c(OCC(N)=O)cc1Cl (stereo not given),0.48,3,1.3,0,1
Cc1cc(C)cc(OCC(=O)Nc2nonc2NC(=O)COc2cc(C)cc(C)c2)c1,-0.22,13,0.05,-13,2.3*
O=C(CCNS(=O)(=O)c1ccc(Br)s1)N1CCN(c2ccccc2)CC1,-0.48,-4,-5.5*,9,1
CCOc1cc(C(=O)NC(C)c2ccncc2)cc(OCC)c1OCC (stereo not given),0.5,3,1.8,12,1.8
CN(C)/C=N/c1cc(=O)[nH]c(=O)n1C,-0.39,/,0.015,/,/
CCCOc1ccc(/C=N/NC(=O)C2CCCN2S(=O)(=O)c2ccc(Cl)cc2)cc1 (stereo not given),-0.016,24,0.82,-2,0.9
Cc1ccc(C(=O)c2cc(C)sc2NC(=O)CN2CCN(C(=O)c3ccco3)CC2)cc1,-0.72,38*,-1.4,4,1.4
COc1ccc(OC(C)C(=O)N2CCC(C)CC2)cc1 (stereo not given),-0.72,5,0.41,20,0.9
Cc1cc(SCC(=O)N/N=C/c2ccc(O)c(O)c2O)c(C)cc1Br,1.3,18,-4.5,3,2.2*
O=S(=O)(C=C(c1ccccc1)c1ccccc1)c1ccccc1,0.36,36*,-0.17,-5,1
O=C(c1cc2ccccc2oc1=O)N(Cc1cccs1)Cc1ccccc1Cl,2.5*,/,-7.1*,/,/
Cc1cc(C)c2[nH]c(=O)c(C(c3nnnn3Cc3ccc4c(c3)OCO4)N3CCC(C)CC3)cc2c1 (stereo not given),-0.72,33*,-0.033,0,/
O=C(Nc1nc(=S)ss1)c1ccc(Cl)cc1Cl,-0.36,20,-11*,-1,1.1
O=C(OCc1c(F)cccc1Cl)c1cnccn1,-1,6,/,5,1
CC(C)(C)c1ccccc1OCCN1CCCC1,-0.17,5,/,3,1.2
